Laboratory results reported in PubChem BioAssay.
Activity calls are given as the source filed them. Unless noted, the rule behind the calls is not given here.

Assays:
[1] = compounds binding Alexa647 anti-His antibody – biochemical, small-molecule microarray, 635 nm fluorescence, artefact control for SMM control protein annotation, primary screen (AID 1128); conditions: higher = more signal;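 note: score merges feature fluorescence with signal-to-noise for each printed compound spot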
[2] = tested on: Human papillomavirus type 1a E7 protein (residues 1-88); experiment: HPV1a E7 small-molecule binders, primary screen, biochemical, small-molecule microarray, residues 1-88, 635 nm (AID 1129); conditions: small-molecule microarray binding, fluorescence 635 nm; higher = more signal
[3] = target: Focal adhesion kinase 1 (Homo sapiens) (UniProt Q05397); experiment: PTK2 protein binding on printed compound slides – biochemical, small-molecule microarray, 635/667 nm fluorescence, BSA, DTT, primary screen (AID 1130); conditions: 635 nm fluorescence, higher = more signal;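 note: composite of spot emission at 667 nm and signal to noise over triplicate slides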
Sequence of Focal adhesion kinase 1 (Homo sapiens) (Q05397 whole entry, looked up): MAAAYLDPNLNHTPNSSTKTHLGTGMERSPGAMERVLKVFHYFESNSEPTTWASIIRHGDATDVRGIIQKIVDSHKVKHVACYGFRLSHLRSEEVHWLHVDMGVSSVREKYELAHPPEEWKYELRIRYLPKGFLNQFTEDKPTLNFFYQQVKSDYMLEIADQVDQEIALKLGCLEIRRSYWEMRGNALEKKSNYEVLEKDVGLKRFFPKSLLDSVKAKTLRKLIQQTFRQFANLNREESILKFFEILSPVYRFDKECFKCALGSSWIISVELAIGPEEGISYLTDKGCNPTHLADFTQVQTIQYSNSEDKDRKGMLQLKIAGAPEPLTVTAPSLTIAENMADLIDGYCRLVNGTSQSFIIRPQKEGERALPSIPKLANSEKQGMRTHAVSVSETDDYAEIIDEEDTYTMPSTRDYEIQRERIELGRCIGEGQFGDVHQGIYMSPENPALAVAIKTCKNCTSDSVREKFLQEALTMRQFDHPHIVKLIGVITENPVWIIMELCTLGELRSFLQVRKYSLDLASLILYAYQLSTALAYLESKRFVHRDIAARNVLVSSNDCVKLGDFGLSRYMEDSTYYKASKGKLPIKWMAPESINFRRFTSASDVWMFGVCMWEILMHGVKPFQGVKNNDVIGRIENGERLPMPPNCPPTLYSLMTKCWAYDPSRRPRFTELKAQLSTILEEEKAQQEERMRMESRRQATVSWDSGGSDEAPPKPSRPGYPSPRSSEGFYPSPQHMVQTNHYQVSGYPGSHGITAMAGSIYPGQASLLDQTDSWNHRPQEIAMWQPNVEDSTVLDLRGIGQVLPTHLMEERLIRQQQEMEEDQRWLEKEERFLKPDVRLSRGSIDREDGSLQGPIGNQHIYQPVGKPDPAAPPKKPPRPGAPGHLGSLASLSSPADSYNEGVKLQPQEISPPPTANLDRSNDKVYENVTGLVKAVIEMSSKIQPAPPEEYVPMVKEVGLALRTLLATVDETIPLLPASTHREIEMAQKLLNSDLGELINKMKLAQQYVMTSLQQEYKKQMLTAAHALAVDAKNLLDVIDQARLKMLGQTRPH

[4] = tested on: Fibrinogen (Alexa647-labelled); experiment: Alexa647-fibrinogen binding to printed small molecules – biochemical, small-molecule microarray, 635/667 nm fluorescence, artefact control for SMM control-protein annotation, profiling panel (AID 1131); conditions: fibrinogen-A647 binding fluorescence, higher = more signal;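 note: z-score merges 667 nm fluorescence with per-spot signal-to-noise over triplicate slides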
[5] = target: Follistatin (Homo sapiens) (UniProt P19883); experiment: FST protein binding to printed compounds – biochemical, small-molecule microarray, 635/667 nm fluorescence, primary screen (AID 1132); conditions: 635 nm fluorescence, higher = more signal
Sequence of Follistatin (Homo sapiens) (P19883 whole entry, looked up): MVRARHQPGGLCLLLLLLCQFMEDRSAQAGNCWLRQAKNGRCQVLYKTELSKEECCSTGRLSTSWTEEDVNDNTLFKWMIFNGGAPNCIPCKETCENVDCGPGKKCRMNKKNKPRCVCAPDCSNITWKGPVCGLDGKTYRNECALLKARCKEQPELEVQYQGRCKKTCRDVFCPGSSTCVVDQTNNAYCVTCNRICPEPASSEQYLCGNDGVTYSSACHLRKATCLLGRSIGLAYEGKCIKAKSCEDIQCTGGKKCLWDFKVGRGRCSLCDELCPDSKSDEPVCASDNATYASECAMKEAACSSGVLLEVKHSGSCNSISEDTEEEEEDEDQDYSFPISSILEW

[6] = target: Fibroblast growth factor 2 (Homo sapiens) (UniProt P09038); experiment: basic fibroblast growth factor binding to printed compounds – biochemical, small-molecule microarray, 635/667 nm fluorescence, primary screen (AID 1133); conditions: FGF2, fluorescence 635/667, higher = more signal
Sequence of Fibroblast growth factor 2 (Homo sapiens) (P09038 whole entry, looked up): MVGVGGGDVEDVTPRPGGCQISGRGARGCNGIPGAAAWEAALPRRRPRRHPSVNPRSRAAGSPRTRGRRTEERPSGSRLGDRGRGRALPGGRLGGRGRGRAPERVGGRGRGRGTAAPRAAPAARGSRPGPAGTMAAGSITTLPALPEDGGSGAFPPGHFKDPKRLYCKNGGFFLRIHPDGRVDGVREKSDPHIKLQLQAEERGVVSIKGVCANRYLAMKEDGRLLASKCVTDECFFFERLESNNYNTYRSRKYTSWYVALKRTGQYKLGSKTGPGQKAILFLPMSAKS

[7] = JC-1 mitochondrial potential readout, lung cancer cells – cell-based, A549, JC-1 fluorescence, basal, 24 h, 100 nL, profiling panel (AID 1138); conditions: higher = more signal;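 note: A549 lung adenocarcinoma cells under basal conditions with no added stimulus; test concentration not given here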
[8] = tested on: Lefty1; experiment: Lefty1 protein binding to printed compounds – biochemical, small-molecule microarray, 635/667 nm fluorescence, primary screen (AID 1139); conditions: fluorescence 635/667, higher = more signal
[9] = tested on: wheat germ agglutinin (Triticum aestivum), Alexa647-labelled; experiment: Alexa647-WGA lectin binding to printed small molecules – biochemical, small-molecule microarray, 635/667 nm fluorescence, artefact control for SMM control-protein annotation, profiling panel (AID 1140); conditions: WGA-A647 binding, 635 nm fluorescence, higher = more signal;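 note: score merges 667 nm feature emission with signal to noise over triplicate slides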
[10] = target: Luciferin 4-monooxygenase (Photinus pyralis) (UniProt P08659); experiment: inhibition of purified Photinus pyralis luciferase – biochemical, luminescence, purified enzyme, 2006 set, primary screen (AID 1141); conditions: purified firefly luciferase, SteadyGlo luminescence, 30 min; higher = more signal, called active from +8 up or from −8 down;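 note: cell-free assay with purified firefly luciferase at 100 ng per well in PBS; test concentration not given here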
Sequence of Luciferin 4-monooxygenase (Photinus pyralis) (P08659 whole entry, looked up): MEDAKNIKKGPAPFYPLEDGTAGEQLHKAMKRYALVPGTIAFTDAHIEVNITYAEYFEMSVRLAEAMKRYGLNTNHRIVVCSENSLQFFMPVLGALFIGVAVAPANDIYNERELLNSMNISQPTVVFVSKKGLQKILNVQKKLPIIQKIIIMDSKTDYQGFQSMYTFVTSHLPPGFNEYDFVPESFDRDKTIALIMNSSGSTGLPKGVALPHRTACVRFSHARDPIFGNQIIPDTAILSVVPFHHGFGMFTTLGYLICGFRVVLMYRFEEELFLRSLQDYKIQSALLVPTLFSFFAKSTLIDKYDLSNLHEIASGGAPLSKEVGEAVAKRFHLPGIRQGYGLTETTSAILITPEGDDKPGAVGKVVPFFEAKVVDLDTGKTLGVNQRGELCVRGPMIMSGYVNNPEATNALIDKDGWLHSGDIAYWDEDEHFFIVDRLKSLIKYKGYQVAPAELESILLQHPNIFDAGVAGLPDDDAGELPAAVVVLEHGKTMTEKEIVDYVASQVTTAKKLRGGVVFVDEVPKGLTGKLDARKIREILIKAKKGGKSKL

[11] = tested on: Wnt5a (protein binding on small-molecule microarray); experiment: small molecules binding Wnt5a protein – biophysical, small-molecule microarray, 635/667 nm fluorescence, primary screen (AID 1142); conditions: 635 nm fluorescence, higher = more signal;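 note: fluorescence read at 667 nm with signal to noise per printed feature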
[12] = ATP-based viability of Huh7 replicon cells – cell-based, CellTiter-Glo luminescence, basal, 48 h, cytotoxicity control for HCV replication inhibitor project, primary screen (AID 1143); conditions: higher = more signal, called active from +8 up or from −8 down;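 note: Huh7 hepatoma cells carrying a hepatitis C replication reporter with no stimulus; test concentration not given here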
[13] = Pseudomonas biofilm growth suppression – PAO1 strain, BacTiter-Glo luminescence, LB-PBS, primary screen (AID 1144); conditions: P. aeruginosa PAO1 biofilm, 12 h, higher = more signal
[14] = basal CRE-LacZ reporter activity in PC12 – cell-based, unstimulated, primary screen (AID 1145); conditions: no forskolin, luminescence, 4.5 h, higher = more signal, called active from +8 up or from −8 down
[15] = forskolin-driven CRE-LacZ activity in PC12 – cell-based, CRE-LacZ reporter, forskolin-stimulated, primary screen (AID 1146); conditions: luminescence, 4.5 h, higher = more signal, called active from +8 up or from −8 down;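 note: PC12 cells with 6xCRE LacZ reporter stimulated by forskolin 10 µM; beta-galactosidase reporter signal reflecting CREB driven transcription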
[16] = target: Streptavidin (Streptomyces avidinii) (UniProt P22629); experiment: compounds binding control protein streptavidin – biophysical, small-molecule microarray, 635/667 nm fluorescence, artefact control for SMM compound annotation, primary screen (AID 1147); conditions: higher = more signal;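 note: signal reflects streptavidin binding to arrayed compounds as a control protein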
Sequence of Streptavidin (Streptomyces avidinii) (P22629 whole entry, looked up): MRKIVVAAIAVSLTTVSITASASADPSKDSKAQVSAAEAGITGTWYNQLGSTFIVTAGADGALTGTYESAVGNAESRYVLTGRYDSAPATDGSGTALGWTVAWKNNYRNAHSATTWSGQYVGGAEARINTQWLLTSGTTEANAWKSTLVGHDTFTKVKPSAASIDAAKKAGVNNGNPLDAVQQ

[17] = probe aInhba binding on compound microarray – biochemical, small-molecule microarray, 635/667 nm fluorescence, primary screen (AID 1148); conditions: higher = more signal;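 note: score merges 667nm spot fluorescence with signal-to-noise for antibody binding to printed compounds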
[18] = target: Torsin-1A (Homo sapiens) (UniProt O14656); experiment: TOR1A wild-type binding on microarray – cell lysate, small-molecule microarray, lysate, 635/667 nm, primary screen (AID 1149); conditions: COS7 hTOR1A-WT lysate, 635 nm fluorescence, higher = more signal
Sequence of Torsin-1A (Homo sapiens) (O14656 whole entry, looked up): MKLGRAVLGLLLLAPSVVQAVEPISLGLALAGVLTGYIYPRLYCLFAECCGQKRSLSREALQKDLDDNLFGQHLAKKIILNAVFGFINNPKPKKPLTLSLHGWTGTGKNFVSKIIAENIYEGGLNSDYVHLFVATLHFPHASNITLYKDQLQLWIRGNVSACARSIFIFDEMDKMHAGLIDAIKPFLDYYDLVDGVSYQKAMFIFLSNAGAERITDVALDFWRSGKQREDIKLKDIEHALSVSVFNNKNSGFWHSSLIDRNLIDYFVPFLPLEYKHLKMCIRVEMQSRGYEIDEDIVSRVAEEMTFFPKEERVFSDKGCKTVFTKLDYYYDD

[19] = target: Torsin-1A (Homo sapiens) (UniProt O14656); experiment: torsin A mutant lysate binding on microarrays – cell lysate, small-molecule microarray, COS7 lysate, 635/667 nm fluorescence, primary screen (AID 1150); conditions: COS7 hTOR1A mutant lysate, 635 nm fluorescence, higher = more signal;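 note: score pools 667 nm emission and signal to noise measuring lysate protein binding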
[20] = tested on: Sonic hedgehog protein (Shh); experiment: Sonic hedgehog microarray binding compounds – biochemical, small-molecule microarray, 635/667 nm fluorescence, primary screen (AID 1151); conditions: 635 nm fluorescence, higher = more signal;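 note: Shh protein binding to compounds spotted on small-molecule microarray slides; score combines spot fluorescence intensity with signal-to-noise across triplicate slides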

In the case of COC(=O)c1c(CC[C@@H](CO)NC(=O)NCCn2cc(C3(O)CCCC3)nn2)oc(C(C)=O)c1C(=O)OC, the composite z-score [1] was 0.828, the composite z-score [2] was 0.0881 and the composite z-score [3] was 0.182. It also gave a composite z-score [4] of 0.292, a composite z-score [5] of -0.273 and a composite z-score [6] of 0.247. For the same compound, the z-score [7] was -0.415, the composite z-score [8] was 0.199 and the composite z-score [9] was 0.128. The z-score [10] was 0.7 (inactive), the composite z-score [11] was -0.344 and the z-score [12] was -0.177 (inactive). For the same compound, the z-score [13] was 0.699 (inactive), the z-score [14] was 0.978 (inactive) and the z-score [15] was -0.194 (inactive). For the same compound, the composite z-score [16] was 0.102, the composite z-score [17] was -0.203 and the composite z-score [18] was -0.0395. It also gave a composite z-score [19] of 0.105 and a composite z-score [20] of -0.303.
CNS(=O)(=O)c1ccc(C)cc1 gave a composite z-score [1] of -0.0728, a composite z-score [2] of 0.668 and a composite z-score [3] of -0.163. For the same compound, the composite z-score [4] was -0.212, the composite z-score [5] was 0.884 and the composite z-score [6] was 0.917. For the same compound, the z-score [7] was 1.55, the composite z-score [8] was 0.39 and the composite z-score [9] was 0.0044. The z-score [10] was -1.2 (inactive), the composite z-score [11] was 0.365 and the z-score [12] was -1.48 (inactive). For the same compound, the z-score [13] was -0.307 (inactive), the z-score [14] was -0.0576 (inactive) and the z-score [15] was -0.391 (inactive). The composite z-score [16] was 0.385, the composite z-score [17] was -0.231 and the composite z-score [18] was 0.293. The composite z-score [19] was 0.371 and the composite z-score [20] was 0.962.
COCCOC(=O)N1C(=O)[C@@]2(c3cc(C#CCCO)ccc31)[C@H](C(N)=O)[C@H]1C(=O)O[C@H](c3ccccc3)[C@H](c3ccccc3)N1[C@@H]2c1ccc(O)cc1 gave a composite z-score [1] of -0.0637, a composite z-score [2] of -0.469 and a composite z-score [3] of -0.167. For the same compound, the composite z-score [4] was 0.141, the composite z-score [5] was -0.15 and the composite z-score [6] was 0.0091. For the same compound, the z-score [7] was 0.0757, the composite z-score [8] was -0.431 and the composite z-score [9] was 0.115. The z-score [10] was -0.381 (inactive), the composite z-score [11] was 0.186 and the z-score [12] was 0.505 (inactive). For the same compound, the z-score [13] was 0.676 (inactive), the z-score [14] was -0.602 (inactive) and the z-score [15] was -0.702 (inactive). It also gave a composite z-score [16] of -0.36, a composite z-score [17] of -0.163 and a composite z-score [18] of -0.192. It also gave a composite z-score [19] of -0.176 and a composite z-score [20] of -0.412.
COC(=O)[C@@]1(Cc2ccc(F)cc2)[C@H]2c3cc(C(=O)N4CCCC4)n(Cc4ccc(S(C)(=O)=O)cc4)c3C[C@H]2CN1C(=O)c1ccccc1 showed a composite z-score [1] of 1.9, a composite z-score [2] of 1.24 and a composite z-score [3] of 0.566. For the same compound, the composite z-score [4] was 0.773, the composite z-score [5] was 0.751 and the composite z-score [6] was 0.264. It also gave a z-score [7] of 0.427, a composite z-score [8] of -0.0071 and a composite z-score [9] of 0.616. For the same compound, the z-score [10] was 1.18 (inactive), the composite z-score [11] was 0.196 and the z-score [12] was -1.71 (inactive). The z-score [13] was 0.53 (inactive), the z-score [14] was 0.39 (inactive) and the z-score [15] was 0.363 (inactive). For the same compound, the composite z-score [16] was 1.19, the composite z-score [17] was 0.864 and the composite z-score [18] was 0.181. The composite z-score [19] was 0.861 and the composite z-score [20] was -0.716.
Cc1ccc([C@@H]2C[C@@H](Sc3ccccc3)[C@H](C(=O)O)CN2S(=O)(=O)c2ccc(C)cc2)cc1 showed a composite z-score [1] of 1.98, a composite z-score [2] of 1.26 and a composite z-score [3] of 0.373. It also gave a composite z-score [4] of 0.956, a composite z-score [5] of 0.868 and a composite z-score [6] of 0.507. It also gave a z-score [7] of -1.42, a composite z-score [8] of 0.589 and a composite z-score [9] of 1.14. The z-score [10] was 1.88 (inactive), the composite z-score [11] was 0.387 and the z-score [12] was -0.758 (inactive). The z-score [13] was -0.606 (inactive), the z-score [14] was -0.676 (inactive) and the z-score [15] was 0.762 (inactive). It also gave a composite z-score [16] of 1.39, a composite z-score [17] of 0.122 and a composite z-score [18] of 0.877. It also gave a composite z-score [19] of 0.244 and a composite z-score [20] of -0.053.
